# Experimental data taken from PubChem BioAssay (NCATS).
# Results filed as inconclusive are left out. A number with no mark means an inactive call. Calls of active or inactive are those of the source. Calls come from the whole dose curve; as a rule, active = well fitted inhibition curve with a large enough effect; inconclusive = small, poorly fitted or top-dose-only effect; inactive = no such curve, though single readings can be large or run the other way.
# Experiment: Confirmatory screen NINDS Rhodamine qHTS for Zika virus inhibitors (AID 1347161); note: nearly all actives have a fitted effect of over 60% in size
# Conditions: purified enzyme assay, Rhodamine110 substrate fluorescence, 15 min; series mostly up to 114 µM; activity change, negative = inhibition: at the top concentration
# From the text: Avindra Nath, Ph.D., National Institute of Neurological Disorders and Stroke (NINDS), Bethesda, MD
# Radhakrishnan Padmanabhan, Ph.D., Georgetown University (GU), Washington D.C.
# Zika Virus causes congenital defects, including microcephaly and is associated with Guillain-Barre syndrome, eningoencephalitis and myelitis in infected adult. […] Using a target-based approach, we hope to establish a screening paradigm to uncover novel, cell-active NS2B-NS3 protease (Zika Virus) specific inhibitors from NCATS' collection of small molecules using qHTS.
# Four assay panel was created to identify potential Zika Virus inhibitors. Namely, (1) GU unlinked NS2B-NS3 AMC tagged protease qHTS, (2) GU unlinked NS2B-NS3 Rhodamine tagged protease qHTS, (3) NINDS linked NS2B-NS3 AMC tagged protease qHTS, (4) NINDS linked NS2B-NS3 Rhodamine tagged protease qHTS. Active compounds were re-acquired and re-screened to confirm inhibition. Inhibitors were further screened against various confirmatory and counterscreens in dose response format.
# Early Translation Branch (ETB)
# National Center for Advancing Translational Sciences (NCATS), Rockville, MD
# National Institute of Health (NIH), Bethesda, Maryland
# For the linked assay, Nath lab (NINDS) provided the purified linked NS2B-NS3 protease which is consists of hydrophilic domain of NS2B linked to the NS3 protease domain by a flexible (-[…]-) linker. Control compound aprotinin is obtained from Thermo Scientific (#78432; Waltham, Massachusetts). Rhodamine110 substrate ([N-Cbz]-Nle-Lys-Arg-Arg-Rhod110-Arg-Arg-Lys-Nle-[N-Cbz]) was purchased from either Genscript or Bachem.
# 1536-well Protease (Rhodamine110 Substrate) Assay:
# Briefly, 3 microL of enzyme (25 nM final concentration), in assay buffer (10 mM Tris-HCl pH 8.0 with 0.01% Tween 20) were dispensed into a 1,536-well solid-bottom black plate (Greiner Bio One, Monroe, NC). Twenty-three nL of compounds (final concentration range 7.28 nM to 114 microM) or control Aprotinin (final concentration range 3.47 nM to 114 microM) were transferred via Wako Pin-tool (Wako Automation, Richmond, VA). Samples were incubated (room temperature, protected from light) for 15 minutes followed by a 1 microL Rhodamine110 substrate addition (1.5 microM final concentration). Plates were then immediately read on a ViewLux High-throughput CCD imager (PerkinElmer, Waltham, MA) equipped with FITC fluorescence optics (480(20) nm excitation, 540(25) nm emission), then incubated (room temperature, protected from light) for 15 minutes (~15% conversion). The change in fluorescence intensity over the 15-minute reaction period was normalized against no-inhibitor and no-enzyme controls and the resulting percent inhibition data were fitted to a 4-parameter Hill equation. Aprotinin was used as intraplate control.
# Potency is the fitted concentration of half-maximal effect.
SMILES,Potency,"activity change, negative = inhibition"
N#C/C(=C\c1ccc(-c2ccc(Cl)c(C(=O)O)c2)o1)c1nc2ccccc2[nH]1,22.4 µM (active),–
Cc1ccc(NC(=O)CSc2ncccc2C(=O)Oc2ccccc2Cl)cc1Cl,–,15.2%
CC1(COc2ccc(C[C@H]3SC(=O)NC3=O)cc2)CCCCC1,4.4 µM (active),–
Cc1cc(NC(=O)c2ccc(Cl)c(Cl)c2)ccc1-c1cc2ccccc2oc1=O,31.6 µM (active),–
Cc1ccc(NC(=O)c2ccc3c(O)c(S(=O)(=O)c4ccc(Cl)cc4)c(=O)[nH]c3c2)cc1,6.31 µM (active),–
O=c1oc2ccc3ccccc3c2cc1-c1nnc(Nc2cc(C(F)(F)F)ccc2Cl)s1,–,4.01%
N#C/C(=C\c1ccc(-c2cc(Cl)ccc2Cl)o1)C(=O)Nc1ccccc1C(=O)O,6.31 µM (active),–
CC(C)(O)c1ccccc1CC[C@H](SCC1(CC(=O)O)CC1)c1cccc(/C=C/c2ccc3ccc(Cl)cc3n2)c1,22.4 µM (active),–
O=c1c(O)c(Br)ccc2c(Br)c(O)c(O)c(O)c12,7.94 µM (active),–
O=C(Nc1ccc(C(=O)OCc2cc(=O)n3c4c(sc3n2)CCCC4)cc1)c1ccccc1,–,-14.8%
O=C(Nc1ccccc1C(F)(F)F)c1ccc2oc(=O)c(S(=O)(=O)c3ccc(F)cc3)cc2c1,–,-15.1%
O=C(OC1Cc2c(O)cc(O)cc2OC1c1cc(O)c(=O)c2c(O)c(O)cc(C3Oc4cc(O)cc(O)c4CC3OC(=O)c3cc(O)c(O)c(O)c3)c2c1)c1cc(O)c(O)c(O)c1 (stereo not given),11.2 µM (active),–
CC(C)c1nn2c(=O)cc(COC(=O)c3ccc(NC(=O)c4cccs4)cc3)nc2s1,–,6.65%
Nc1c(S(=O)(=O)O)cc(Nc2ccc(Nc3nc(Cl)nc(Nc4ccc(S(=O)(=O)O)cc4)n3)c(S(=O)(=O)O)c2)c2c1C(=O)c1ccccc1C2=O,2 µM (active),–
CCOC(=O)c1ccc(CN(Cc2ccc(F)cc2)S(=O)(=O)c2ccc(F)c(C(=O)Nc3ccccc3C(F)(F)F)c2)cc1,–,0%
O=C(NCc1ccc(Oc2ccccc2)cc1)c1nc(-c2cc(Br)c(O)c(Br)c2)no1,2.21 µM (active),–
CCOc1ccc(C(=O)Nc2ccccc2C(=O)OCc2cc(=O)n3nc(C4CC4)sc3n2)cc1,–,9.33%
Clc1nc2n[nH]nc2nc1Cl,5.62 µM (active),–
O=C(Nc1cccc(C(=O)OCc2cc(=O)n3nc(C4CC4)sc3n2)c1)c1cccc(F)c1,25.1 µM (active),–
CS(=O)(=O)c1ccc(-c2cn3ccccc3n2)cc1,–,-29.7%

SMILES,Potency,"activity change, negative = inhibition"
Nc1cc(N)c(N=Nc2ccc(S(=O)(=O)Nc3nccs3)cc2)cc1N=Nc1ccc(S(=O)(=O)Nc2nccs2)cc1,3.55 µM (active),–
O=c1c(-c2cc(O)c(O)c(O)c2)coc2cc(O)c(O)c(O)c12,12.6 µM (active),–
COc1ccc(-c2nc3cc(F)ccc3s2)cc1OC,–,-16.8% [at 12.7 µM]
O=S(=O)(Nc1ccc(O)c(Sc2nc3ccccc3s2)c1)c1cc(Cl)ccc1Cl,22.4 µM (active),–
O=C(/C=C/c1ccc(C(F)(F)F)cc1)OC(C(=O)NC1CC1)c1ccccc1 (stereo not given),–,3.65%
O=C(OCC#CCSc1nnc(-c2cccc3ccccc23)o1)c1sc(Cl)c(Cl)c1Cl,–,-13.3%
O=C(O)c1c(Br)c(Br)c(Br)c(Br)c1C1c2ccc(O)cc2Oc2cc(O)ccc21,0.891 µM (active),–
Cc1cc(=O)c2c(O)c3c(O)cc(O)c4c5c(O)cc(O)c6c(O)c7c(=O)cc(C)c8c1c2c(c34)c(c65)c78,–,5.74%
COCCOC(=O)c1c(C)n(S(=O)(=O)c2ccc(C)cc2)c2ccc(NS(=O)(=O)c3ccc(C)cc3)cc12,–,117%
O=C1c2ccc(O)c(O)c2C(=O)c2c(O)ccc(O)c21,5.62 µM (active),–
O=C(Nc1ccc(C(=O)OCc2cc(=O)n3nc(C4CC4)sc3n2)cc1)c1cccc(F)c1,–,-16.5%
CC1CCN(C(c2ccc(F)cc2)c2ccc(C(C)C(=O)O)cc2-c2ccc(C(F)(F)F)cc2)CC1 (stereo not given),3.12 µM (active),–
O=C(O)c1ccccc1-c1c2cc(I)c(=O)c(I)c-2oc2c(I)c(O)c(I)cc12,3.16 µM (active),–
CC(NC(=O)C1CCN(S(=O)(=O)c2ccc3nc4c(c(C(=O)O)c3c2)CCCC4)CC1)c1ccccc1 (stereo not given),–,-25.1%
CC(=O)Oc1cc2c(c(C)c1OC(C)=O)CC=C1[C@@]2(C)CC[C@@]2(C)[C@H]3C[C@](C)(C(=O)O)CC[C@]3(C)CC[C@]12C,3.49 µM (active),–
CCOC(=O)c1ccc(N2C(=O)c3n[nH]c(-c4cccs4)c3C2c2ccc(C(C)(C)C)cc2)cc1 (stereo not given),15.8 µM (active),–
Nc1c(N=Nc2ccc([N+](=O)[O-])cc2)c(S(=O)(=O)O)cc2cc(S(=O)(=O)O)c(/C=C/c3ccccc3)c(O)c12,2.82 µM (active),–
O=C1C=CC(=O)c2c(O)c(Cl)c(Cl)c(O)c21,–,-26.7%
Cc1c2ccccc2c(CSC(=N)N)c2ccccc12,–,117%
CC(=O)C(N=Nc1ccc(S(=O)(=O)Nc2ccccn2)cc1)C(=O)Nc1ccc(Cl)cc1 (stereo not given),20 µM (active),–
